Laboratory results as given in PubChem BioAssay (Tox21).
Where “and” joins values, the source holds several entries; their conditions need not be identical. Equal entries are not always repeated. Inconclusive results are not listed. Where a call stands in place of a potency, no number is given. Some compounds were tested as several samples or in several runs, with calls that do not always agree. Calls of active or inactive are those of the source. Calls follow the shape of the dose curve; as a rule, active = well fitted curve in the direction sought with a large enough effect in the repeat runs; inconclusive = weak or mixed curves; inactive = no such curve, though single readings can be large; an effect the other way counts as inactive or inconclusive.

Assays:
[1] = Human pregnane X receptor (PXR) small molecule agonists, qHTS cell viability counter screen (AID 1346977); also: nearly all actives have a fitted effect of over 50% in size; also: potency is read from the fitted curve at half-maximal effect
Outline: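 Cytotoxicity counter screen run in the same wells as the PXR luciferase assay, using PXR-Luc HepG2 cells in charcoal-stripped serum medium. Viability: CellTiter-Fluor fluorescence after 24hr compound treatment.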

[2] = Caspase-3/7 induction in HepG2 cells by small molecules, qHTS assay (AID 1346978); also: nearly all actives have a fitted effect of over 15% in size
Outline: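 Wild-type HepG2 cells, 2,000/well, settled 5 hr at 37 C and 5% CO2, then compound-treated for 17 hr; caspase-3/7 activity read by luminescent Caspase-Glo 3/7 after 30 min at room temperature.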

[3] = Caspase-3/7 induction in CHO-K1 cells by small molecules, qHTS assay (AID 1346980); also: nearly all actives have a fitted effect of over 15% in size
Outline: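 Wild-type CHO-K1 cells exposed to compounds for 17hr at 37 C, 5% CO2. Caspase-3/7 activity then measured by Caspase-Glo 3/7 luminescence after 30min at room temperature.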

[4] = Caspase-3/7 induction in HepG2 cells by small molecules, qHTS cell viability counter screen (AID 1346981); also: nearly all actives have a fitted effect of over 30% in size; also: potency is read from the fitted curve at half-maximal effect
Outline: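 Cell viability is measured as a cytotoxicity counter screen alongside the Caspase-Glo 3/7 readout in identical wells. Wild-type HepG2 cells are treated with test compounds for 16 hr at 37 C before CellTiter-Fluor addition and a 1-hr incubation.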

[5] = target: Nuclear receptor subfamily 1 group I member 2 (Rattus norvegicus) (UniProt Q9R1A7); assay: Rat pregnane X receptor (rPXR) activation by small molecules, qHTS assay (AID 1346983); settings: rPXR luciferase reporter cells, One-Glo luminescence, 24 h; stronger effect = higher value; also: nearly all actives have a fitted effect of over 20% in size
Outline: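 Cell-based rPXR activation assay: rPXR cells, 2,000 per well, rested 5hr at 37 C, then exposed to compounds in DMSO for 24 hr at 37 C. Luciferase activity read by One-Glo luminescence after 30 min at room temperature.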

[6] = target: Nuclear receptor subfamily 1 group I member 2 (Homo sapiens) (UniProt O75469); assay: CYP3A4 induction through human pregnane X receptor (PXR) by small molecules, qHTS assay (AID 1346984); also: nearly all actives have a fitted effect of over 40% in size
Outline: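 Quantitative HTS in DPX-2 cells, i.e. HepG2 transfected with PXR response element and CYP3A4-promoter luciferase. Compounds in DMSO incubated 24hr at 37C; then P450-Glo CYP3A4 substrate, 3uM final, 3hr; One-Glo luminescence.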

[7] = target: Nuclear receptor subfamily 1 group I member 2 (Homo sapiens) (UniProt O75469); assay: Human pregnane X receptor (PXR) activation by small molecules, qHTS assay (AID 1346985); also: nearly all actives have a fitted effect of over 40% in size
Outline: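 DPX-2 cells (HepG2 co-transfected with a PXR response element and a CYP3A4-promoter luciferase construct) were seeded at 2,000 per well, rested 5 hr at 37C, then exposed to DMSO-dissolved compounds for 24 hr. Activation was read as luciferase luminescence.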

[8] = target: Cytochrome P450 2D6 (Homo sapiens) (UniProt P10635); assay: Cytochrome P450 Family 2 Subfamily D Member 6 (CYP2D6) small molecule antagonists: luciferase reporter qHTS assay (AID 1671196); also: nearly all actives have a fitted effect of over 50% in size; also: potency is read from the fitted curve at half-maximal effect
Outline: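 Enzyme and proluciferin substrate were first combined with test chemical for 10 min at room temperature. Adding NADPH regeneration solution started a 1 h reaction, stopped with luciferin detection reagent and read by luminescence 20 min later.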

[9] = target: Cytochrome P450 2C19 (Homo sapiens) (UniProt P33261); assay: Cytochrome P450 Family 2 Subfamily C Member 19 (CYP2C19) small molecule antagonists: luciferase reporter qHTS assay (AID 1671197); also: nearly all actives have a fitted effect of over 65% in size; also: potency is read from the fitted curve at half-maximal effect
Outline: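 Light output is proportional to CYP2C19 activity: proluciferin substrate is converted to luciferin, then detected by a luciferin detection reagent that also stops the 1 h, 37C NADPH-driven reaction. Ketoconazole serves as positive control.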

[10] = target: Cytochrome P450 2C9 (Homo sapiens) (UniProt P11712); assay: Cytochrome P450 Family 2 Subfamily C Member 9 (CYP2C9) small molecule antagonists: luciferase reporter qHTS assay (AID 1671198); also: nearly all actives have a fitted effect of over 50% in size; also: potency is read from the fitted curve at half-maximal effect
Outline: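 P450-Glo proluciferin substrate with CYP2C9 enzyme; 10 min RT preincubation, then NADPH regeneration 1 h at 37C; luciferin detection reagent 20 min RT, luminescence in relative luminescence units.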

[11] = target: Cytochrome P450 1A2 (Homo sapiens) (UniProt P05177); assay: Cytochrome P450 Family 1 Subfamily A Member 2 (CYP1A2) small molecule antagonists: luciferase reporter qHTS assay (AID 1671199); also: nearly all actives have a fitted effect of over 50% in size; also: potency is read from the fitted curve at half-maximal effect
Outline: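 Compounds were incubated with CYP1A2 and a luminogenic proluciferin substrate for 10 min at room temperature before the reaction was started with NADPH regeneration solution. After 1 h, detection reagent was added and light output, proportional to CYP activity, was recorded.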

[12] = target: Voltage-gated inwardly rectifying potassium channel KCNH2 (Homo sapiens) (UniProt Q12809); assay: Human Ether-a-go-go-Related Gene (hERG) channel small molecule antagonists: fluorescence cell-based qHTS assay (AID 1671200); also: nearly all actives have a fitted effect of over 50% in size; also: potency is read from the fitted curve at half-maximal effect
Outline: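 Fluorescence at 540 nm emission (480 nm excitation) was recorded kinetically for 2 min at 1-second intervals once the thallium-containing stimulus reached cells previously loaded with FluxOR II dye.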

[13] = target: Cytochrome P450 3A4 (Homo sapiens) (UniProt P08684); assay: Cytochrome P450 Family 3 Subfamily A Member 4 (CYP3A4) small molecule antagonists: luciferase reporter qHTS assay (AID 1671201); also: nearly all actives have a fitted effect of over 50% in size; also: potency is read from the fitted curve at half-maximal effect
Outline: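 qHTS, 1536-well. CYP3A4 + proluciferin substrate, cpd 10 min RT → NADPH regen 1 h RT → detection reagent 20 min → luminescence (RLU). Ketoconazole positive control.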

[14] = Caspase-3/7 induction in CHO-K1 cells by small molecules, qHTS cell viability counter screen (AID 1346979); also: nearly all actives have a fitted effect of over 35% in size; also: potency is read from the fitted curve at half-maximal effect
Outline: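 Cytotoxicity counter screen run in parallel with the caspase-3/7 assay: CHO-K1 cells, 16hr compound treatment at 37C, then CellTiter-Fluor for 1hr before fluorescence reading.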

[15] = target: Nuclear receptor subfamily 1 group I member 2 (Homo sapiens) (UniProt O75469); assay: Human pregnane X receptor (PXR) small molecule agonists, qHTS assay (AID 1346982); also: nearly all actives have a fitted effect of over 35% in size; also: potency is read from the fitted curve at half-maximal effect
Outline: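 Cells: HepG2 stably carrying PXR-Luc. Medium held 5% charcoal-stripped FBS. Compounds in DMSO added after 5 hr plating, incubated 24 hr, then luminescence quantified with ONE-Glo.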

Chain of Cytochrome P450 2C19 (Homo sapiens) (P33261 whole entry, looked up): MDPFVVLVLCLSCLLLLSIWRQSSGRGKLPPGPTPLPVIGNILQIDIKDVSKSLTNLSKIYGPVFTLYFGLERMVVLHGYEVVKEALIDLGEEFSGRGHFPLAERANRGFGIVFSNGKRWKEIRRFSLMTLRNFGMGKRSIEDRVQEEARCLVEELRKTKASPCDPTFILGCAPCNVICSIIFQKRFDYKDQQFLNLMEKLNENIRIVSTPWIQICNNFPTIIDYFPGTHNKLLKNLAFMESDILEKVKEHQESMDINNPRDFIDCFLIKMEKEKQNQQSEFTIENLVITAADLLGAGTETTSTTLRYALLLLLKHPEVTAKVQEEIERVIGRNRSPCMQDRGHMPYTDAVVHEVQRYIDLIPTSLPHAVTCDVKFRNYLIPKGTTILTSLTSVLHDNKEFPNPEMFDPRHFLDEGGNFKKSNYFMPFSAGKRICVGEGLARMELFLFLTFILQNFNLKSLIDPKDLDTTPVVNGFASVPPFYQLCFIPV
Chain of Voltage-gated inwardly rectifying potassium channel KCNH2 (Homo sapiens) (Q12809 whole entry, looked up): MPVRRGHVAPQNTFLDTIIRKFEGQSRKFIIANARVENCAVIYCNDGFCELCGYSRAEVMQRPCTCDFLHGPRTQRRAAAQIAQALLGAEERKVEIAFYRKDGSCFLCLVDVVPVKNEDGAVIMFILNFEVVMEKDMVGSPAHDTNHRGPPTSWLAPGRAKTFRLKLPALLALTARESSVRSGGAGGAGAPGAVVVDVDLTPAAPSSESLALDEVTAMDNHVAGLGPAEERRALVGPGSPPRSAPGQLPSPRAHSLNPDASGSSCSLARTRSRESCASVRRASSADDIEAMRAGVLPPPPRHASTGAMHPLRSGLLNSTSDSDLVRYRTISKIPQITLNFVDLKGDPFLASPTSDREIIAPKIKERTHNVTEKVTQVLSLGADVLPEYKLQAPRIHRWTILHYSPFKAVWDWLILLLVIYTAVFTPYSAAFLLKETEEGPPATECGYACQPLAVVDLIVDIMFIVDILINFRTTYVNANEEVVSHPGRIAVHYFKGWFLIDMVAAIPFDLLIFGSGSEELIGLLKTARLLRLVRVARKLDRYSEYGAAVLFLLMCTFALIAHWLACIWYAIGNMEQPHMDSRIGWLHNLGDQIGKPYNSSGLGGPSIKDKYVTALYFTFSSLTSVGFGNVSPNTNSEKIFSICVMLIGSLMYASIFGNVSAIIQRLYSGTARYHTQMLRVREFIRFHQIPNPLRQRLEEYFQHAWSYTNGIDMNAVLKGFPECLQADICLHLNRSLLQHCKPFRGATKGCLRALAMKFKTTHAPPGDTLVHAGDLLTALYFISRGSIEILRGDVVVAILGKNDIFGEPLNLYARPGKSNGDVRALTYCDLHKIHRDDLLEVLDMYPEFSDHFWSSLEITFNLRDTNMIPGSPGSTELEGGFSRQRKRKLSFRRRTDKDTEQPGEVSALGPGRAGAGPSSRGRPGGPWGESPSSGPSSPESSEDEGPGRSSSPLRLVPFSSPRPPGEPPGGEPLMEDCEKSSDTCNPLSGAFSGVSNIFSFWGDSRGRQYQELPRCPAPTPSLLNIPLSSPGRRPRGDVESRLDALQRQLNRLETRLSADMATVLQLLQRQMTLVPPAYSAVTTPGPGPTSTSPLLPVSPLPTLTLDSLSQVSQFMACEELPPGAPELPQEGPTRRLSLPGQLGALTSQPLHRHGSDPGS
Chain of Nuclear receptor subfamily 1 group I member 2 (Homo sapiens) (O75469 whole entry, looked up): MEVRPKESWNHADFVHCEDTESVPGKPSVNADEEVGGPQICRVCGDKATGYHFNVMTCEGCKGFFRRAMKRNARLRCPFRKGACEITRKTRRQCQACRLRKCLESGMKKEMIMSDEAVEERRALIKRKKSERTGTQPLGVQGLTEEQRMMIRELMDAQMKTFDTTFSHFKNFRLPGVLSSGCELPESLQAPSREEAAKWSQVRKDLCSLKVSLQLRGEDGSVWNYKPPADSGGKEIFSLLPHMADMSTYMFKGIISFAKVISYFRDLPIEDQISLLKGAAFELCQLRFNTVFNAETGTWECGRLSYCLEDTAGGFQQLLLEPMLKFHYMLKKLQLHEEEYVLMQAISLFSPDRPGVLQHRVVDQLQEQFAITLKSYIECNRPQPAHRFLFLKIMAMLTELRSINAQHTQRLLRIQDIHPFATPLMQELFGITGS
Chain of Cytochrome P450 3A4 (Homo sapiens) (P08684 whole entry, looked up): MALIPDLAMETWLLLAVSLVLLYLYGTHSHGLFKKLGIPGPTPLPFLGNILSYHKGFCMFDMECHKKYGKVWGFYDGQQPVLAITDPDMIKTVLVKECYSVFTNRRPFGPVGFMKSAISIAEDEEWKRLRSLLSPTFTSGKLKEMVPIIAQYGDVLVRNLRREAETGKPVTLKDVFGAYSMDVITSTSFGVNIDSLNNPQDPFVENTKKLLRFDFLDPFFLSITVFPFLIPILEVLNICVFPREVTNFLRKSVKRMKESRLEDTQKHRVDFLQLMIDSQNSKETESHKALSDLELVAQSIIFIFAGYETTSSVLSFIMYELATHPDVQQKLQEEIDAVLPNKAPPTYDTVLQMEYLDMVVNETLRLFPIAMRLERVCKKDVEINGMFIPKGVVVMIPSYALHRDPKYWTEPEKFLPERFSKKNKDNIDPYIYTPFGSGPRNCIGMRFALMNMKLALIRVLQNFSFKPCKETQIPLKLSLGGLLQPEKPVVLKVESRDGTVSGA
Chain of Cytochrome P450 2C9 (Homo sapiens) (P11712 whole entry, looked up): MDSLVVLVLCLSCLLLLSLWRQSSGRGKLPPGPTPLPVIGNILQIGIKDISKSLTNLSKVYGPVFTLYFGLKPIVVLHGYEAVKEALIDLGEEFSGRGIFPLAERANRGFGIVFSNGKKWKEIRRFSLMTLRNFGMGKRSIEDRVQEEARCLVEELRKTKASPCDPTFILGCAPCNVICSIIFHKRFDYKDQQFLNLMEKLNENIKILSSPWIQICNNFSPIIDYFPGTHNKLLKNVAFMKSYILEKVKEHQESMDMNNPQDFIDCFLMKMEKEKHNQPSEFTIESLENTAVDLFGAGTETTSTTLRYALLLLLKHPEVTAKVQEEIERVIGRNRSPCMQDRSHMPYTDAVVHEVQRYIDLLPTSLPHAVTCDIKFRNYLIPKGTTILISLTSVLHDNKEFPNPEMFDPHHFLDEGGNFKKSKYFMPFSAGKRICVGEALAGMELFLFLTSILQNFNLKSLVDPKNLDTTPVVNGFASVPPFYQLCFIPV
Chain of Cytochrome P450 2D6 (Homo sapiens) (P10635 whole entry, looked up): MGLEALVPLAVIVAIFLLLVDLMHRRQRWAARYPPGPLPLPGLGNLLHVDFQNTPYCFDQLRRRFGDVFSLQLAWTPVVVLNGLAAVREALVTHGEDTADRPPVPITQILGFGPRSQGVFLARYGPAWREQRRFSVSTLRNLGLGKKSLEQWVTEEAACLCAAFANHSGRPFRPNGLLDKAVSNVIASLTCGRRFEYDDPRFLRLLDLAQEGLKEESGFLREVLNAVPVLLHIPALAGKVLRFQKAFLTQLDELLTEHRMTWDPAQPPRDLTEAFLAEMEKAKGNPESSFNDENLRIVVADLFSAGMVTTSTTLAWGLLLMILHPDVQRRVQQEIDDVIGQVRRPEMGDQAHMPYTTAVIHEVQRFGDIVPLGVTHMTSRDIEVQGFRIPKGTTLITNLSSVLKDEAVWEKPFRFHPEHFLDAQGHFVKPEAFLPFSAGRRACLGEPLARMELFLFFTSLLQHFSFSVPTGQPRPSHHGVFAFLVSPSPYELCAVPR
Chain of Cytochrome P450 1A2 (Homo sapiens) (P05177 whole entry, looked up): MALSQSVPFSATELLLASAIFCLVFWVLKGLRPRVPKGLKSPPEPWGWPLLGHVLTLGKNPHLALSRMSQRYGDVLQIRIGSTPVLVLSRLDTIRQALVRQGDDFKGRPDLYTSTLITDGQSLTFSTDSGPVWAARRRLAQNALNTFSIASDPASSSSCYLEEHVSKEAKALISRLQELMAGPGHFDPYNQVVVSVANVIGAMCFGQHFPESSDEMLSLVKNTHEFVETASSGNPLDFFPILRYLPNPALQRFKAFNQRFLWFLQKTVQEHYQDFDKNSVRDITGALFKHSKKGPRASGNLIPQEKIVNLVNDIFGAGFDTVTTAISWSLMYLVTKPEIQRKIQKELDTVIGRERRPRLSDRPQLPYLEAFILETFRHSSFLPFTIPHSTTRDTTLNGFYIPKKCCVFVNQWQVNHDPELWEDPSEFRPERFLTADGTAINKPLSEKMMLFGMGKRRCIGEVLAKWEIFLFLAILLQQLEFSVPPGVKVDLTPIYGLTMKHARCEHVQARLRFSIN
Chain of Nuclear receptor subfamily 1 group I member 2 (Rattus norvegicus) (Q9R1A7 whole entry, looked up): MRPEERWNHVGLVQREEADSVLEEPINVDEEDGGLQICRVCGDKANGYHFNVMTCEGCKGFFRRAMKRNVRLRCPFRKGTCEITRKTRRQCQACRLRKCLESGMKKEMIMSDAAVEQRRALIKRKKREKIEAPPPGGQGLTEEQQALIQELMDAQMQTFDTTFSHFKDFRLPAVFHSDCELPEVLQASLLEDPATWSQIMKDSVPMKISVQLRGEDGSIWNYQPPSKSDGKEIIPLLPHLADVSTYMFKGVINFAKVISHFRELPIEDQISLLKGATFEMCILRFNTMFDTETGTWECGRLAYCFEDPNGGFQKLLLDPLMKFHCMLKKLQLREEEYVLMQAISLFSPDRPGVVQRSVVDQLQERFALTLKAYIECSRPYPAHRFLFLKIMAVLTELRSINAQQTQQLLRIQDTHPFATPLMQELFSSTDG

SMILES	Potency [1]	Potency [2]	outcome [3]	Potency [4]	max activation [5]	Potency [6]	outcome [7]	Potency [8]	Potency [9]	Potency [10]	Potency [11]	Potency [12]	Potency [13]	Potency [14]	Potency [15]
CCCCCCCCCCCCCCCCO	inactive	inactive	inactive	inactive	-1.74% (inactive)	inactive	inactive	inactive	inactive	17.8 µM (active) and inactive	inactive	inactive	inactive		
CC(=O)OCc1ccccc1	inactive		inactive	inactive				inactive	inactive	inactive	inactive	inactive	inactive	inactive	inactive
CCNc1cccc(C)c1	inactive	inactive	inactive	inactive				inactive	30.5 µM (active) and inactive		inactive	inactive	inactive		
c1ccc2c(c1)Cc1ccccc1-2	inactive		inactive	inactive				inactive	inactive and 35.6 µM (active)	inactive and 39.9 µM (active)	25.6 µM (active) and 7.96 µM (active)	inactive	inactive		inactive
COc1cc(OC)c(C(=O)CCCN2CCCC2)c(OC)c1	inactive	inactive	inactive	inactive	-3.14% (inactive)				inactive		inactive	inactive			
CC(C)CC(C)O (stereo not given)	inactive		inactive	inactive				inactive	inactive	inactive and 31.7 µM (active)		inactive	inactive		inactive
Nc1nc(N)nc(-c2ccccc2)n1	inactive		inactive	inactive				inactive	inactive	inactive	31.4 µM (active) and 35.6 µM (active)	inactive	inactive		
COc1ccccc1OCC(O)CO (stereo not given)	inactive		inactive	inactive								inactive		inactive	
O=C(OCC1CCC2OC2C1)C1CCC2OC2C1 (stereo not given)	inactive		inactive	inactive				16.6 µM (active) and inactive	inactive	71 µM (active)		inactive		inactive	inactive
C=CC(=O)OCCC(=O)O	inactive	inactive	inactive	inactive				23.2 µM (active) and inactive	104 µM (active) and inactive	inactive		inactive	inactive		inactive
COC(=O)c1cccnc1	inactive		inactive	inactive	-1.84% (inactive)	inactive	inactive	inactive	inactive	inactive	inactive	inactive	inactive	inactive	
C[C@]12CCC(=O)C=C1CC[C@@H]1[C@@H]2[C@@H](O)C[C@@]2(C)[C@H]1CC[C@]2(O)C(=O)CO	inactive		inactive	inactive	9.15% (inactive)			inactive	inactive	inactive		inactive		inactive	
CCNc1ccccc1	inactive		inactive	inactive				inactive	25.6 µM (active)		32.3 µM (active) and inactive	inactive	inactive		
O=C(O)Cn1c(=O)n(Cc2ccc(Br)cc2F)c(=O)c2ccc(Cl)cc21	inactive	inactive	inactive					inactive	inactive	31.7 µM (active) and 15.5 µM (active)	79.6 µM (active) and inactive	inactive	inactive		
CC(=O)OCc1ccco1	inactive		inactive	inactive				inactive	70.6 µM (active) and inactive	inactive	inactive	inactive	inactive	15.3 µM (active) and inactive	
C=CCc1ccc(OC)c(OC)c1	inactive		inactive	inactive				inactive	inactive		18 µM (active) and 22.4 µM (active)	inactive	inactive		inactive
C=C(C)CNCC	inactive		inactive	inactive				31.2 µM (active) and inactive	inactive	inactive	inactive	inactive	inactive	inactive	inactive
C=CC(C)CCCC(C)(C)O (stereo not given)	inactive	inactive	inactive	inactive				31.7 µM (active)	inactive	inactive	39.8 µM (active)	43.6 µM (active) and inactive	inactive		inactive
Cc1ccc2ncccc2c1	inactive	inactive	inactive	inactive				inactive	inactive		39.9 µM (active) and inactive	inactive	inactive		

SMILES	Potency [1]	Potency [2]	outcome [3]	Potency [4]	max activation [5]	Potency [6]	outcome [7]	Potency [8]	Potency [9]	Potency [10]	Potency [11]	Potency [12]	Potency [13]	Potency [14]	Potency [15]
CC(C)CCCCCCCOC(=O)CCCCC(=O)OCCCCCCCC(C)C	inactive	inactive	inactive	inactive				inactive	92.8 µM (active) and inactive	inactive	inactive	inactive	inactive		
COc1ccc([N+](=O)[O-])cc1N	inactive		inactive					inactive	35.7 µM (active) and 79.6 µM (active)	40.1 µM (active) and 63.3 µM (active)	22.5 µM (active) and 31.7 µM (active)	inactive	35.7 µM (active) and 35.6 µM (active)	inactive	
CN(C)c1ccc(Cc2ccc(N(C)C)cc2)cc1	inactive		inactive	inactive				40.1 µM (active)	179 nM (active) and 356 nM (active)	12.7 µM (active) and 31.7 µM (active)	2.26 µM (active) and 5.03 µM (active)		35.7 µM (active) and 15.9 µM (active)		30.8 µM (active) and 43.3 µM (active)
CNC(=S)N(C)C	inactive	inactive	inactive	inactive				inactive	inactive	inactive	inactive	inactive	inactive		61.7 µM (active) and inactive
C=Cc1ccc(C)cc1	inactive		inactive	inactive				inactive	inactive	inactive	inactive	inactive	inactive		inactive
N#Cc1ccccc1	inactive		inactive	inactive				inactive	inactive	inactive	inactive	inactive	inactive		
CCOC(=O)n1ccn(C)c1=S	inactive		inactive	inactive	-4.98% (inactive)	inactive	inactive	inactive	inactive	inactive	39.9 µM (active) and inactive	inactive	inactive	inactive	
Nc1ccc(Cl)c(N)c1	inactive		inactive	inactive				inactive	11.3 µM (active) and 20 µM (active)		40 µM (active) and 35.6 µM (active)	inactive	11.3 µM (active) and 31.7 µM (active)	inactive	61.3 µM (active)
O=S(=O)(O)c1ccc(N=Nc2c(O)ccc3cc(S(=O)(=O)O)ccc23)cc1	39.8 µM (active) and 30.6 µM (active)	inactive	inactive	54.7 µM (active) and 30.6 µM (active)				31.8 µM (active)	71.3 µM (active)		40.1 µM (active)	inactive	inactive		inactive
C=C(C)[C@H]1CC=C(C)C(=O)C1	inactive	inactive	inactive	inactive				18.2 µM (active) and inactive	inactive	inactive	inactive	inactive	inactive		
O=C(O)c1ccccc1C(=O)O	inactive	inactive	inactive	inactive				inactive	41.2 µM (active) and 82.1 µM (active)	inactive		inactive	inactive		inactive
CCOCC(=O)O	inactive		inactive	inactive				32.4 µM (active) and 31.7 µM (active)	inactive	inactive	inactive	inactive	inactive	inactive	
CCCCCCCCCCO	inactive	inactive	inactive	inactive				inactive	inactive	inactive	inactive and 31.7 µM (active)	inactive	inactive		
COc1ccc(N)c(C)c1	inactive		inactive	inactive				8.9 µM (active) and 31.7 µM (active)	39.8 µM (active) and 39.9 µM (active)	35.4 µM (active) and 63.3 µM (active)	15.8 µM (active) and 12.6 µM (active)	inactive	31.6 µM (active)	inactive	
NCCNCCN	inactive	inactive	inactive	inactive				63.5 µM (active)	inactive	inactive	71.2 µM (active) and inactive	inactive	inactive		inactive
CCCCC(C=O)CC (stereo not given)	inactive	inactive	inactive	inactive				inactive	inactive	inactive	inactive	inactive	inactive		inactive
CC1(C)OC[C@@H]2O[C@@]3(C(=O)O)OC(C)(C)O[C@H]3[C@@H]2O1	inactive		inactive	inactive	-1.74% (inactive)	inactive	inactive	inactive	inactive	inactive	inactive	inactive	inactive	inactive	
CC(C)=CCl	inactive		inactive	inactive				10.1 µM (active) and inactive	inactive	inactive	inactive	inactive	inactive		
C[C@]12CC[C@@H]3c4ccc(O)cc4CC[C@H]3[C@@H]1C[C@@H](O)[C@@H]2O	inactive	inactive	inactive	inactive	-0.315% (inactive)	inactive	inactive	inactive	inactive	inactive	31.7 µM (active) and inactive	inactive	inactive		
